The target of this test is AMP-activated protein kinase, AMPK (Homo sapiens) (UniProt P54646+O43741+P54619+Q9UGJ0+Q9Y478+Q13131+Q9UGI9). Kind of test: AMP-dependent Kinase enzyme assay. An in vitro enzyme assay that detects ADP turnover that is directly proportional to AMPK activity. This uses naive AMPK that is activated during the assay with MK-8722. Type of test: functional. More on the design: scale not given: direction of the effect not stated beside the values. To be noted: 30 µM.
For the molecule `COc1cccc2c1OCC(C(=O)NCc1ncc3c(n1)CCC3)C2` (stereo not drawn), the Percent Effect is 6.59%.
In the case of `COc1cccc2c1OCC(Cc1cc(C(N)=O)ccn1)C2` (stereo not drawn) it was -13%; in that of `CCCSCC(=O)N1CCCC(CO)(CCC)C1` (stereo not drawn), 7%; in that of `Cc1ccccc1N1CCN(C(=O)CCc2nncn2C)C(C)C1` (stereo not drawn), 6.58%.
In the case of `Cc1noc(C2CCN(Cn3cc(Cl)cn3)CC2)n1` it was 2.75%; in that of `O=C(Nc1ccccc1C(=O)NCCCN1CCOCC1)c1ccco1`, 0.765%.
Consider `Cc1nccc(CN2Cc3nccn3CC2c2ccccc2)n1` (stereo not drawn), for which the Percent Effect was 15%.
In the case of `O=C(Nc1ccccc1F)NC1(CO)CCOCC1` it was -1.57%; in that of `CCc1noc(C(C)Sc2nnc(C3CC3)n2CC(N)=O)n1` (stereo not drawn), -8.4%.
The result for `Cc1nc(OCC(=O)N2CCCC2)cc(-n2cccn2)n1` reads 3.39%; that for `CN(CC(O)C(F)(F)F)C(=O)Nc1cccc(N2CCCC2)c1` (stereo not drawn), -4.79%.
In the case of `O=S(=O)(NCc1ccnc(-n2ccnc2)c1)c1cncc(F)c1` it was -5.49%; in that of `CCOc1cc(Cl)ccc1CNC(=O)c1ccc(=O)n(C)c1`, 10.5%; in that of `CCN(CC1=CCN(C)CC1)C(=O)CCOC`, -8.72%.
As to `CC1CN(CC(=O)NCCc2ccccc2)CCN1c1nccs1` (stereo not drawn), the Percent Effect was 25.7%.
In the case of `Cc1cc(C(=O)NC(C)Cc2ccccc2Cl)n(C)n1` (stereo not drawn) it was 7.6%; in that of `CCC(=O)Nc1cccc(OCC(=O)N[C@@H]2C[C@H]3CC[C@@H]2C3)c1`, 3.88%.
The result for `COc1ccc(Cn2c(CCc3c(C)n[nH]c3C)n[nH]c2=O)cc1` reads -3.53%.

The record behind these values is ChEMBL document CHEMBL3988442, “University of Dundee, Small-Polar-MMV Screening Library” (2021).
